A selection: hits, their analogues and other compounds. The true share with any hit is near 1.6%.
3CLpro inhibitor = SARS-CoV 3CLpro protease inhibition; P0C6X7; recombinant SARS-CoV 3CLpro, quenched FRET peptide cleavage; inhibition, % at 6 µM; actives 0.14% (n = 290,000); in the data active means inhibition above about 12%
PrP 5UTR inh = suppresses PrP 5' UTR mRNA reporter expression; cell-based PrP 5' UTR mRNA reporter, plate reader; inhibition, % (no concentration beside the values); actives 0.35% (n = 340,000); in the data active means inhibition above about 52%
PfHsp40 rescue = restores yeast growth despite PfHsp40 toxicity; AID 504582; growth rescue, % at 12.5 µM; actives 0.68% (n = 340,000); S. cerevisiae expressing PfHsp40, growth rescue, ATP luminescence; in the data active means growth rescue above about 28%, passing the limit was not always enough; inconclusive means no clear call, values can overlap the other calls;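 further: yeast W303a lacking pdr1 and pdr3 grown in galactose medium; growth measured after three days at 30 °C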
SSB-PriA inh = K. pneumoniae PriA-SSBct interaction inhibition; AlphaScreen SSBct-PriA binding, biotinylated peptide; AID 1272365; inhibition, % at 33 µM; actives 0.6% (n = 430,000); in the data active means inhibition mostly above about 37%, no sharp cut-off; inactive means mostly below about 20%
PrPC TRFRET = cell surface PrPC inhibition, primary TR-FRET screen. P04156. TR-FRET read-out. inhibition, % at 13.8 µM. actives 0.43% (n = 370,000); in the data active means inhibition above about 24%
BH1578 lux ind = quorum light induction in luxS cqsA deficient V. cholerae; V. cholerae BH1578 lux reporter, luminescence, 6 h; activation, % at 18.7 µM; actives 0.16% (n = 350,000); AID 588436; in the data active means activation mostly above about 9.7%, no sharp cut-off; inconclusive means no clear call, values can overlap the other calls; inactive means mostly below about 3.7%
PrPC confirm = cell surface PrPC inhibition, TR-FRET confirmation; AID 743200; actives 65% (n = 1,500); inhibition, % at 13.8 µM; cell surface PrPC level; shares compounds with PrPC TRFRET; in the data active means inhibition above about 25%
LD9 tox = kills or reduces viability of LD9 cells in PrPc counter-screen. shares compounds with PrPC TRFRET. LD9 cells cytotoxicity, luminescence viability. inhibition, % at 13.8 µM. actives 29% (n = 1,500). AID 743201; in the data active means inhibition above about 9.5%
Of the large screens only hits and unclear results are named; the others gave an inactive call (follow-up assays come after a bar, where shown).

CC(C)Sc1nc(N)nc(-c2cccs2)c1C#N	PfHsp40 rescue inconclusive, PrPC TRFRET 30 | PrPC confirm 41 | LD9 tox inactive
CCOC(=O)c1ccc(NC(=O)COc2cccc3ccc(N4CCC(C(N)=O)CC4)nc23)cc1	none (no result: 3CLpro inhibitor, PrP 5UTR inh, PfHsp40 rescue, PrPC TRFRET, BH1578 lux ind)
COc1ccc(-c2cnc(SCC(=O)Nc3ccc4c(c3)OCO4)n2Cc2ccco2)cc1	PfHsp40 rescue inconclusive, PrPC TRFRET 25.2 | PrPC confirm inactive | LD9 tox 9.3
O=[N+]([O-])c1ccc(Sc2cccc[n+]2[O-])c2nonc12	PfHsp40 rescue 683, PrPC TRFRET 37 (no result: SSB-PriA inh) | PrPC confirm 73 | LD9 tox 99
CS(=O)(=O)N1CCC(C(=O)Nc2ccccc2-c2nc3ccccc3s2)CC1	none (no result: 3CLpro inhibitor, PrP 5UTR inh, PfHsp40 rescue, PrPC TRFRET, BH1578 lux ind)
O=C(NCCC1=CCCCC1)C(=O)NCC1CCN(C(=O)c2ccoc2)CC1	none (no result: 3CLpro inhibitor, PrP 5UTR inh, PfHsp40 rescue, PrPC TRFRET, BH1578 lux ind)
CS(=O)(=O)c1ccc(C(=O)Nc2cccc(-c3nc4ccccc4[nH]3)c2)cc1	none
O=C(Nc1ccccc1Cc1nc(-c2ccco2)no1)c1ccccc1Br	none (no result: 3CLpro inhibitor, PrP 5UTR inh, PfHsp40 rescue, PrPC TRFRET, BH1578 lux ind)
CC(C)CC1NC(=O)N(CC(=O)Nc2ccc3c(c2)CCC3)C1=O (stereo unspecified)	none
Cc1ccc(CNC(=O)Cn2c(-c3nc(C(C)C)no3)cccc2=O)cc1	none (no result: 3CLpro inhibitor, PrP 5UTR inh, PfHsp40 rescue, PrPC TRFRET, BH1578 lux ind)
Cc1nc(Nc2nc(CSc3nc4ccccc4[nH]3)cc(=O)[nH]2)nc2ccccc12	PrPC TRFRET 34 | PrPC confirm 46 | LD9 tox 20
O=C(O)C(=Cc1ccccc1[N+](=O)[O-])c1ccc2c(c1)OCO2	PrPC TRFRET 27 (no result: 3CLpro inhibitor, PrP 5UTR inh, PfHsp40 rescue, SSB-PriA inh) | PrPC confirm inactive | LD9 tox inactive
Cc1ccc(S(=O)(=O)N2CCN(CC(O)c3ccccc3)CC2)cc1C (stereo unspecified)	PrPC TRFRET 57 | PrPC confirm inactive | LD9 tox inactive
C=CC[C@@H](Cc1ccc(F)cc1)C(=O)OC[C@H]1CCCN1C(=O)[C@@H](CC=C)CC(=O)N[C@H](CO)Cc1ccccc1	none (no result: 3CLpro inhibitor)
Cc1sc2ncnc(SCC(=O)Nc3cccc(S(N)(=O)=O)c3)c2c1C	PrPC TRFRET 28 (no result: 3CLpro inhibitor) | PrPC confirm 44 | LD9 tox inactive
CO[C@H]([C@H](C)/C=C/N(C)C=O)[C@@H](C)C(=O)CC[C@H](C)[C@H](O)[C@H](C)[C@H]1OC(=O)/C=C/C(C)=C/C[C@H](O)C[C@@H]2C=CC[C@@H](C[C@H](OC)C(C)(O)[C@@H](OC)C[C@@H](OC)[C@@H]1C)O2 (stereo partly specified)	PrPC TRFRET 47 (no result: 3CLpro inhibitor, PrP 5UTR inh, PfHsp40 rescue, SSB-PriA inh, BH1578 lux ind) | PrPC confirm 42 | LD9 tox 25
CC(=O)Oc1ccc(-c2ccc(C(=O)Nc3cccc(S(=O)(=O)N4CCOCC4)c3)cc2)cc1	PrPC TRFRET 25 | PrPC confirm inactive | LD9 tox inactive
O=C(CSc1nc2sc3c(c2c(=O)[nH]1)CCCC3)Nc1nccs1	none (no result: 3CLpro inhibitor, PrP 5UTR inh, PfHsp40 rescue, PrPC TRFRET, BH1578 lux ind)
Cn1nc(-c2ccc(F)cc2)cc1C(=O)N1CCC[C@H](Cc2nc(-c3cnccn3)no2)C1	none (no result: 3CLpro inhibitor, PrP 5UTR inh, PfHsp40 rescue, PrPC TRFRET, BH1578 lux ind)
O=C1NC(=NO)S/C1=C\c1ccccc1-n1cccn1	none (no result: 3CLpro inhibitor, PrP 5UTR inh, PfHsp40 rescue, PrPC TRFRET, BH1578 lux ind)
Cc1ccccc1C(=O)Nc1ccc2c(c1)CCC(=O)N2C	none (no result: 3CLpro inhibitor, PrP 5UTR inh, PfHsp40 rescue, PrPC TRFRET, BH1578 lux ind)
NS(=O)(=O)c1ccc(CCNC(=O)CSc2ncnc3ccccc23)cc1	PrPC TRFRET 27 | PrPC confirm 45 | LD9 tox inactive
CC(=O)OC1CCC2(C)C(CCC3C4CC=C(C(C)=O)C4(C)OC(=O)CC32)C1 (stereo unspecified)	PrPC TRFRET 72 (no result: 3CLpro inhibitor, PrP 5UTR inh, PfHsp40 rescue, SSB-PriA inh) | PrPC confirm inactive | LD9 tox 91
CN(C)S(=O)(=O)c1cccc(-c2nn(-c3ccccc3)cc2/C=C(/C#N)C(=O)NCc2ccco2)c1	PrPC TRFRET 29 | PrPC confirm inactive | LD9 tox inactive
COc1ccc(Cl)cc1N/C(N)=N/c1nc(C)cc(=O)[nH]1	PrPC TRFRET 32 (no result: SSB-PriA inh) | PrPC confirm inactive | LD9 tox inactive
S=c1nc(C2CCCCC2)[nH]c2ccccc12	PrPC TRFRET 32 | PrPC confirm 38 | LD9 tox inactive
Cc1ccccc1C(=O)N1CCN(c2ccc(NC(=O)c3ccc4c(c3)OCO4)cc2)CC1	PrPC TRFRET 34 | PrPC confirm 30 | LD9 tox 13
CN1C(=O)NC2(CCN(C(=O)c3ccc4c(c3)OCO4)CC2)C1=O	none (no result: 3CLpro inhibitor, PrP 5UTR inh, PfHsp40 rescue, PrPC TRFRET, BH1578 lux ind)
CSc1cccc(N2C(=O)NC3CC2(C)Oc2ccccc23)c1 (stereo unspecified)	none (no result: 3CLpro inhibitor, PrP 5UTR inh, PfHsp40 rescue, PrPC TRFRET, BH1578 lux ind)
O=C(c1ccccc1Cc1ccccc1)N1CCN(S(=O)(=O)c2ccccc2)CC1	none
Nc1nc2ccc(Cl)cc2cc1C(=O)NCc1ccccc1Br	PrPC TRFRET 49 (no result: 3CLpro inhibitor, PrP 5UTR inh, PfHsp40 rescue, SSB-PriA inh, BH1578 lux ind) | PrPC confirm 81 | LD9 tox inactive
COc1cc(Nc2ccc(S(=O)(=O)N3CCN(C)CC3)cc2[N+](=O)[O-])cc(OC)c1	none (no result: 3CLpro inhibitor)
Cc1cccc(NC(=O)CSc2nc(C3CC3)nc3ccccc23)c1	PrPC TRFRET 30 | PrPC confirm 28 | LD9 tox inactive
O=C(CCS(=O)(=O)c1ccc(Cl)cc1)Nc1nnc(Cc2ccc3c(c2)OCO3)o1	none (no result: 3CLpro inhibitor, PrP 5UTR inh, PfHsp40 rescue, PrPC TRFRET, BH1578 lux ind)
COc1cc(N2C(=O)NC3CC2(C)Oc2ccccc23)cc(OC)c1OC (stereo unspecified)	PrPC TRFRET 33 | PrPC confirm inactive | LD9 tox inactive
O=c1cccc2n1C[C@@H]1C[C@@H]2CN2CCCC[C@@H]12	none (no result: 3CLpro inhibitor, PrP 5UTR inh, PfHsp40 rescue, PrPC TRFRET, BH1578 lux ind)
Cn1c(=O)oc2ccc(S(=O)(=O)N3CCC(S(=O)(=O)Cc4ccco4)CC3)cc21	none (no result: 3CLpro inhibitor, PrP 5UTR inh, PfHsp40 rescue, PrPC TRFRET, BH1578 lux ind)
COc1cc(SC)ccc1C(=O)OCC(=O)NC(=O)NC(C)C	none
